From PubChem BioAssay AID2796 (The Scripps Research Institute Molecular Screening Center, 2010) come the findings set out here.

Out of some 320,000 compounds screened, about 8,000 (2.5%) were called active. The sample holds actives, similar compounds and a random draw of the others, so the mix is not that of the screen. Values without a mark were called inactive. Cut-off read from the data, not from the text of the source: active = activation above about 47%; inactive = the rest.

Chain of Aryl hydrocarbon receptor (Homo sapiens) (P35869 whole entry, looked up): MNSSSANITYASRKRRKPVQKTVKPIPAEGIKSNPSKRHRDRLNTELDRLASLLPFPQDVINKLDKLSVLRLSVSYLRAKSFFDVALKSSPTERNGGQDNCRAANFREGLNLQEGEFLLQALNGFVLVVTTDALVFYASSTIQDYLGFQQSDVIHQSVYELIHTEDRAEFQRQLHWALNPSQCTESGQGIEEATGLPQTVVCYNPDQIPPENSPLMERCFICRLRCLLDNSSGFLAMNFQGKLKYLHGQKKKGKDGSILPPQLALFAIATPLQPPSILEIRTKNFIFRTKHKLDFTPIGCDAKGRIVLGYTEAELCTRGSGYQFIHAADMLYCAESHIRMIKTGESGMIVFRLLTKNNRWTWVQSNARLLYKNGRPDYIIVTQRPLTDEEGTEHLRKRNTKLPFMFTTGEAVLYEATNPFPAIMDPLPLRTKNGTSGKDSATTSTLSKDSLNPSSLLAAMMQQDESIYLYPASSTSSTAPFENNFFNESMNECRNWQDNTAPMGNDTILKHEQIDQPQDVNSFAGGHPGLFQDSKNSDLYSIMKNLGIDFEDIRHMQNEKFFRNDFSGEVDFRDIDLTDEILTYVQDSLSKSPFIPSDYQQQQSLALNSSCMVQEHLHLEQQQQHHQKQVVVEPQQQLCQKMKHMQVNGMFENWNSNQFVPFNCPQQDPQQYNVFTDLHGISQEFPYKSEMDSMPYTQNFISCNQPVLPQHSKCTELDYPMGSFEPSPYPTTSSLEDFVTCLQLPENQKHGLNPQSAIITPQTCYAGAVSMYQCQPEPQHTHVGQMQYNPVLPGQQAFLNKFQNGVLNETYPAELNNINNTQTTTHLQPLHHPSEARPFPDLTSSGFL

The assay has as its target Aryl hydrocarbon receptor (Homo sapiens) (UniProt P35869). The experiment in a line: AHR activators, primary screen, cell-based, luminescence, luciferase reporter, human (AID 2796).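 Note: 0% = vehicle wells and 100% = reference agonist.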 Conditions: AHR-responsive luciferase reporter cells, at 5 µM, hits give high values. A general note: A reporter such as luciferase makes a cellular process visible.
Take `COc1cccc(OCc2cc(/C=N/NC(=O)c3nc(Cl)c(Cl)c(N)c3Cl)ccc2OC)c1`: the activation is 73.8% (active).

As to `COc1ccccc1NC(=O)CSc1nnc(Cn2nnc(-c3ccccc3)n2)n1-c1ccccc1`, the activation was -0.61%.

As to `Cc1nc(-c2ccccc2)sc1C(=O)/C=C/N(C)C`, the activation was 3.46%.

Turning to `CCCCNC(=O)C1(c2ccc(OC)cc2)CCOCC1`, the activation is 0.03%.

`CSCCC(Nc1ccc(S(=O)(=O)N2CCOCC2)cc1[N+](=O)[O-])C(=O)OCC(=O)N(C(C)C)C(C)C` (stereo unspecified): the activation is -0.88%.

On to `COc1ccc(Cl)cc1NC(=O)CN(C)C(=O)c1cc2ccccc2cc1OC`, for which the activation is 19.4%.

For the molecule `CCOC(=O)c1cc(C#N)c(N2CCCCC2)nc1-c1ccccc1`, the activation is 13.2%.

`O=C(Cc1c(F)cccc1Cl)Nc1ncc([N+](=O)[O-])s1`: the activation is 48.5% (active).

Take `O=C(N/N=C/c1cccc(Br)c1)c1ccc(N2CCCC2=O)cc1`: the activation is -0.14%.

For `COc1ccc(C2=Nc3cc(C)ccc3OC2)cc1`, the activation is 30.2%.

Turning to `CCNC(=O)c1cnn(-c2ccccc2)c1-c1ccccc1`, the activation is 0.69%.

On to `FC(F)(F)c1cc(C(F)(F)F)c2ccc(N3CCN(c4ccccc4)CC3)nc2n1`, for which the activation was 3.17%.

Turning to `CCCn1cc(S(=O)(=O)c2ccc(C)cc2)c(=O)c2cc(OCC)ccc21`, the activation was -2.12%.

Turning to `O=C(COC(=O)c1cccnc1Cl)NC(=O)NC1CCCCC1`, the activation was -1.66%.

As for `CC1CC(C)(C)CC2(C1)NC(=O)N(CC(=O)Nc1nccs1)C2=O` (stereo unspecified), the activation is 2.2%.

With `Nc1cccc(CCc2nc3ccccc3[nH]2)c1`, the activation was 6.68%.

As for `CC(C)CC(=O)c1c[nH]c(C(=O)NCc2ccccc2)c1`, the activation is 5.43%.

As to `Cc1ccc(N(C(=O)c2sc(C)nc2C)C(C(=O)NC(C)(C)C)c2ccncc2)cc1` (stereo unspecified), the activation is -0.51%.

As to `CCCOc1ccccc1-c1nc(SCCC(=O)O)n[nH]1`, the activation was 10.6%.

For the molecule `CCOC(=O)Cc1csc(NC(=O)COc2ccc3c(C)cc(=O)oc3c2)n1`, the activation is 59.9% (active).

Turning to `CCc1noc(C)c1C(=O)Nc1nc2ccc(OC)cc2s1`, the activation is 1.93%.

For the molecule `CC1CC(C)CN(C(=O)C2CC(=O)N(c3ccc(F)cc3)C2)C1` (stereo unspecified), the activation was -4.43%.

Take `COc1ccc(NC(=O)CN(C)CC(=O)Nc2cccc(C(F)(F)F)c2)cc1`: the activation is 0.79%.

For `COc1ccc(CNC(=O)CN(c2ccc(OC)c(Cl)c2)S(=O)(=O)c2ccc(C)cc2)cc1`, the activation is 4.87%.

On to `CC(C)OCCCNC(=S)N1CCC(C(=O)c2ccc3c(c2)OCCO3)CC1`, for which the activation was 1.57%.

Turning to `O=C(Nc1cc2c3c(c1)CC(=O)N3CCC2)c1ccccc1F`, the activation is 3.64%.

On to `COc1ccccc1NC(=O)C1=C(C)NC(=O)NC1c1ccc(C)s1` (stereo unspecified), for which the activation was 5.73%.

In the case of `COCCCNc1nc2c(-c3cccc(C)c3)nnn2c2ccc(Cl)cc12`, the activation is 69.9% (active).

Turning to `COc1cc(/C=N/N=C(\N)c2nonc2N)cc(OC)c1OC`, the activation is 91.3% (active).

In the case of `CC(C)N(Cc1nnc(-c2ccccc2Br)o1)C(=O)c1cc(Cl)nc2ccccc12`, the activation was 18.6%.

For the molecule `CCOC(=O)c1ccc(-c2ccc(C(=O)Nc3cccnc3)o2)cc1`, the activation was 48.9% (active).

Consider `Cc1c(-c2ccccc2)n[nH]c1C(=O)N=Nc1c(O)[nH]c2ccccc12`, for which the activation is -6.16%.

`COc1ccc(Nc2nc(-c3ccccc3)cs2)cc1`: the activation is 91.8% (active).

As to `CNC(=S)N1N=C(c2ccccc2)CC1c1ccc(Br)cc1` (stereo unspecified), the activation was 1.39%.

With `COc1ccc(NC(=O)c2ccco2)cc1NC(=O)c1ccc(C#N)cc1F`, the activation was 96.2% (active).

As for `CCOC(=O)C1CCN(S(=O)(=O)c2ccc3c(c2)N(C)C(=O)CC(=O)N3C)CC1`, the activation is -0.75%.

`COCCNC(=O)c1ccc(S(=O)(=O)c2ccc(Cl)cc2)c(NC(C)=O)c1`: the activation is 5.01%.

With `CCOc1c2ccc(C(=O)NC3CCCc4ccccc43)cc2nn1CC` (stereo unspecified), the activation was 7.2%.

Take `Cc1cc(C)c(/C=C2\C(=O)Nc3ccccc32)[nH]1`: the activation is 47% (active).

Turning to `O=C(NCc1cccc(Cl)c1)C1CCC(=O)N(C2CC2)C1` (stereo unspecified), the activation is 7.52%.

For `COc1ccc2nc3n(c(=O)c2c1)-c1ccc(Cl)cc1C(=O)NC3Cc1ccccc1` (stereo unspecified), the activation is 1.56%.

`CCN(CC)S(=O)(=O)N1CCC(C(=O)NC(C)CCc2ccccc2)CC1` (stereo unspecified): the activation was -1.06%.

As to `COc1ccccc1NC(=O)C1=C(C)NC2=C(C(=O)CCC2)C1c1ccc(C)o1` (stereo unspecified), the activation is 102% (active).

Turning to `CCOC(=O)c1cccc(NC(=O)C2CCN(c3ncnc4c3nc3n4CCCCC3)CC2)c1`, the activation is 2.44%.

With `O=C(O)CCN1C(=O)CC2(CCCCC2)C1=O`, the activation was -1.21%.

`COc1ccccc1NC(=O)c1cc(Cl)nc2ccccc12`: the activation was 48.5% (active).

As for `O=C(CCCCCn1c(=O)[nH]c2ccccc2c1=O)NCCc1c[nH]c2ccccc12`, the activation is 54.7% (active).

As for `Cc1cccc(NC(=O)c2ccc3nsnc3c2)c1C`, the activation was 10.3%.

As for `COc1ccc(-c2nc(-c3ccccc3)no2)c(OC)c1`, the activation is 70.8% (active).

With `CCN(c1ccc(NC(=O)COC(=O)CCc2nc3ccccc3n2-c2ccccc2)cc1)C(C)C`, the activation is -1.26%.

As for `COCCCNC(=S)N1CCCC(c2nc3cc(C)c(C)cc3[nH]2)C1` (stereo unspecified), the activation was 12.7%.

Take `O=C(COc1ccccc1F)NNC(=O)c1cc(Br)ccc1Cl`: the activation was 4.62%.

Take `COc1cccc(-c2cc(C(=O)N/N=C/c3ccc(OC)c(COC(C)=O)c3)c3ccccc3n2)c1`: the activation was 54.1% (active).

`FC(F)(F)c1ccc(-n2cn[nH]c2=S)cc1`: the activation was -2.71%.

`O=C1/C(=C\Nc2ccccc2)CCN1c1ncccn1`: the activation was 66.5% (active).

Turning to `Cc1ccc(S(=O)(=O)N(C)C)cc1NC(=O)CN1c2cccc3cccc(c23)S1(=O)=O`, the activation is 5.14%.

For `CCN(CC)CC1(O)CCN(C(=O)c2ccc(Cl)c(Cl)c2)CC1`, the activation was 10.4%.

As to `C=CCn1c(CCNC(=O)c2cccs2)n[nH]c1=S`, the activation is -2.49%.

As for `Cc1c(NC(=O)c2cc(-c3ccc(Br)cc3)on2)c(=O)n(-c2ccccc2)n1C`, the activation was -3.47%.

As to `CCOC(=O)CN1C(=O)C(=O)c2cc(C)ccc21`, the activation was -0.46%.

In the case of `COc1ccc2cc(C(=O)O)n(CC(=O)c3ccccc3)c2c1`, the activation was 18.9%.

With `COc1nc(NCc2ccc(Cl)cc2)nc(OC)n1`, the activation is -1.92%.

`CCOC(=O)c1cc2ccccc2n1CC(=O)c1ccccc1`: the activation is 24%.

As to `O=C(Nn1cnc2ccccc2c1=O)c1ccccc1`, the activation was 4.61%.

On to `COC(=O)CSc1ccc2nnc(CCNS(=O)(=O)c3ccc(C)cc3)n2n1`, for which the activation is 0.87%.

In the case of `Cc1ccc(C(=O)NNC(=O)c2cccs2)cc1`, the activation was -3.24%.

Regarding `COc1ccc(Cl)cc1NS(=O)(=O)c1cccc(C(=O)NCC2CCCO2)c1` (stereo unspecified), the activation is -1.04%.

Turning to `COCCN(Cc1ccccc1)C(=O)Cc1ccc(S(=O)(=O)N2CCOCC2)s1`, the activation was 0.03%.

Turning to `COc1ccc(OC)c2sc(NC(=O)C3COc4ccccc4O3)nc12` (stereo unspecified), the activation was 50.9% (active).

As for `O=C(CCNS(=O)(=O)c1ccccc1)NCCSc1ccc(Br)cc1`, the activation is -0.18%.

On to `Cc1ccc(CNC(=O)CC2Sc3ccccc3NC2=O)cc1` (stereo unspecified), for which the activation was 4%.

On to `COCCCNC(=O)c1ccc(CNS(=O)(=O)c2ccc(NC(C)=O)cc2)cc1`, for which the activation is 0.77%.

For `Cc1ccc(-c2nnc(-n3nnc4ccccc43)c3ccccc23)cc1`, the activation is 1.43%.

As for `COC(=O)c1c(-c2cccs2)csc1NC(=O)CSc1ncnc2sc(C)c(C)c12`, the activation is 6.7%.

For the molecule `O=C(Nc1cccc(S(=O)(=O)NC2=NCCC2)c1)c1ccc(F)cc1F`, the activation was 1.17%.

On to `Brc1cnc2ccccc2c1N1CCCCC1`, for which the activation was -3.31%.

For the molecule `COc1ccccc1/C=N/Nc1nc(C)c(C(C)=O)s1`, the activation is 33.6%.

As to `Cc1nc(-c2ccc(Cl)cc2)sc1C(=O)CBr`, the activation was 54.9% (active).

Turning to `CCCCn1c(SCC(=O)N2CCOCC2)nc2c1c(=O)n(C)c(=O)n2C`, the activation was 0.02%.

Take `COc1cccc(-c2nnc(SCCOc3ccc4c(C)cc(=O)oc4c3)o2)c1`: the activation was -2.36%.

Consider `O=C(Nc1cnccn1)c1cccnc1`, for which the activation was 0.46%.

As for `CCCNC(=O)CSc1nc(Cc2ccccc2)nc2ccccc12`, the activation is -0.23%.

As for `C=CCSc1nsc(NC(=O)Nc2cccc(C(C)=O)c2)n1`, the activation is 41.3%.

As for `N#Cc1ccc(C2N=C(c3ccccc3)NO2)cc1` (stereo unspecified), the activation is 0.8%.

In the case of `C=CCNc1nc(N)c(C(=C(C#N)C#N)c2ccccc2)s1`, the activation was 5.13%.

In the case of `CCOC(=O)C1=NNC2(c3ccc(Cl)cc3)C(=O)N(c3cc(C)cc(C)c3)C(=O)C12` (stereo unspecified), the activation is 5.66%.

In the case of `CCOc1cccc(C(=O)Nc2cnn(Cc3ccccc3)c2)c1`, the activation was 47.8% (active).

With `CCCn1c(C(O)c2ccc(OCC)cc2)nc2ccccc21` (stereo unspecified), the activation is 0.65%.

Regarding `CC(C)(C)c1ccc(SCCc2ccncc2)cc1`, the activation is 14.1%.

With `Cc1cc(=O)oc2c(C(=O)c3ccccc3)c(OCC(N)=O)ccc12`, the activation was 3.98%.

As to `CC(C)N1CCc2c(sc(NC(=O)Cc3ccccc3)c2C#N)C1`, the activation was 43.6%.

Regarding `Cc1ccsc1C(=O)N[C@@H](C)c1nnc2ccccn12`, the activation was 1.3%.

Regarding `Cc1ccc(F)cc1NC(=O)N1CCCN(c2ccc(C(F)(F)F)cn2)CC1`, the activation was -3.14%.

For `Cc1cc(Nc2ccc(Br)cc2)nc2ccccc12`, the activation is 54.1% (active).

`CCOC(=O)N1CCN(C(=O)COCc2cc(-c3ccc4c(c3)OCO4)on2)CC1`: the activation was 0.94%.

As for `CCc1ccc(CNC(=O)C2CCN(c3nnc(C)c4c(C)n(-c5ccc(C)cc5)nc34)CC2)cc1`, the activation was 1.85%.
